The sequences below were run against GST-Hu-p50 (Homo sapiens, UniProt P19838 7-356) (assay: protein-binding microarray (PBM); PBM: ~300 nM protein, 6 mM HEPES pH 7.8, 80 mM KCl, 0.5 mM EDTA, 0.5 mM EGTA, 6% glycerol, 35 ng/ul poly-dIdC, 1% milk, 1 h, room temperature; Ap Aiptasia and Nv Nematostella (sea anemones) / Co Capsaspora / Aq Amphimedon (sponge) / Dm Drosophila / Hu human; RHD is the Rel homology domain; high values mean tight binding). Details: dsDNA, one strand shown.
Sequence of GST-Hu-p50 (P19838 7-356): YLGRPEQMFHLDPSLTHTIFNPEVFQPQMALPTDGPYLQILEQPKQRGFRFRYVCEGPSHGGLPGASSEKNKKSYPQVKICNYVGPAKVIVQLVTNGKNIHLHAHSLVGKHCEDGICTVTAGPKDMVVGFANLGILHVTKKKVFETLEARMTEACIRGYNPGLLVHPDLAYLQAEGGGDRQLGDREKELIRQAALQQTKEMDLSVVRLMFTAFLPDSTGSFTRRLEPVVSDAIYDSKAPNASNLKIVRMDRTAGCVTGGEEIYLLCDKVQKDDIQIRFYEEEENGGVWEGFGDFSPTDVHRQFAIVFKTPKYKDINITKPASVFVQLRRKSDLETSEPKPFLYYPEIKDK

Sequence	binding signal [z-score]
CCGATTAACATCAGGGGAACATATGATGTTAATCGGGTCTTGATTCGCTTGACGCTGCTG	4.06
CCGATTAACATCACAATTTTCCCTGATGTTAATCGGGTCTTGATTCGCTTGACGCTGCTG	4.58
CCGATTAACATCACAGGAATTTCTGATGTTAATCGGGTCTTGATTCGCTTGACGCTGCTG	1.08
CCGATTAACATCAATAAAATTCCTGATGTTAATCGGGTCTTGATTCGCTTGACGCTGCTG	1.02
CCGATTAACATCAGGGGAATGGATGATGTTAATCGGGTCTTGATTCGCTTGACGCTGCTG	4.59
CCGATTAACATCATGTCTATCGGTGATGTTAATCGGGTCTTGATTCGCTTGACGCTGCTG	1.14
CCGATTAACATCACTATTTTCCCTGATGTTAATCGGGTCTTGATTCGCTTGACGCTGCTG	3.18
CCGATTAACATCACCTTCTTTACTGATGTTAATCGGGTCTTGATTCGCTTGACGCTGCTG	1.59
CCGATTAACATCAAGAAATTCCTTGATGTTAATCGGGTCTTGATTCGCTTGACGCTGCTG	1.18
CCGATTAACATCAGAAAATTTCCTGATGTTAATCGGGTCTTGATTCGCTTGACGCTGCTG	1.69
CCGATTAACATCAGGGAAAATCATGATGTTAATCGGGTCTTGATTCGCTTGACGCTGCTG	3.98

Reference: paper PMC5700166
